ALR inh – inhibitors of human ALR sulfhydryl oxidase, primary screen, biochemical, H2O2 detection, HRP-luminol luminescence, single point; FAD-linked sulfhydryl oxidase ALR (Homo sapiens), P55789; purified ALR, DTT oxidation; inhibition, % (test concentration not listed); 290,000 compounds, 3.8% hits; AID 485317, 2010;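 active = mean replicate inhibition above about 79%, with every replicate also reaching it, limit read from the data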
ABHD5-PLIN5 inh – ABHD5-PLIN5 interaction inhibitors, primary screen, cell lysate, split luciferase complementation, luminescence; Perilipin-5 (Homo sapiens) + 1-acylglycerol-3-phosphate O-acyltransferase ABHD5 (Homo …; Split G. princeps luciferase complementation, 4 h; inhibition, % at 4 µM; 360,000 compounds, 0.78% hits; AID 602281, 2012;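 active = inhibition above the mean inhibition across every tested compound plus 3 SD, cut at about 22% in these data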;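 note: 0% = DMSO only wells and the 100% control is not disclosed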
PRMT1 inh – PRMT1 methyltransferase inhibitors, primary screen, biochemical, fluorescence polarization; recombinant PRMT1, activity-based probe fluorescence polarization; inhibition, % at 2.79 µM; 370,000 compounds, 1.3% hits;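 active = inhibition above about 21% made by adding two undisclosed values, limit read from the data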
Target sequence (Q99873 whole entry, looked up): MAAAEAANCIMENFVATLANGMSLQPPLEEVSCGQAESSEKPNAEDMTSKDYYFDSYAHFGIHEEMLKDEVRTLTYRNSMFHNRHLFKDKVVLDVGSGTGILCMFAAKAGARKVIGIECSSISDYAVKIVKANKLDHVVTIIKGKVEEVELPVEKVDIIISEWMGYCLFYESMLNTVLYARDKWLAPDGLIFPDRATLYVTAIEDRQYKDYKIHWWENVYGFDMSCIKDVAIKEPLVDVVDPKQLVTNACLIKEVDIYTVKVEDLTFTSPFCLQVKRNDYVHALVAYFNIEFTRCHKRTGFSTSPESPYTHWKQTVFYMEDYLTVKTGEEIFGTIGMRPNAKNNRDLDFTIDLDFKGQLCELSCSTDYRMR
rCAG RNA binder – binders of r(CAG) RNA repeats, primary screen, biochemical, fluorescence; AID 651821, 2012; 370,000 compounds, 1.3% hits; r(CAG) RNA repeat, TO-PRO-1 dye displacement fluorescence; inhibition, % at 3 µM;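 active = inhibition above the plate cutoff, the mean of all test compounds on that plate plus 3 SD, cut at about 35% in these data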;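 note: 0% = DMSO alone and 100% = 100 µM mitoxantrone as full dye displacement; higher means more dye released from RNA so lower well fluorescence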
Rtt109 Vps75 – inhibitors of C. albicans Rtt109/Vps75 HAT, primary screen, biochemical, ThioGlo CoA-SH fluorescence, plate reader; Histone acetyltransferase RTT109 (Candida albicans (strain SC5314 / ATCC MYA-2876)), …; inhibition, % at 34.9 µM; purified Rtt109/Vps75, 4 h; AID 540336, 2011; 330,000 compounds, 0.16% hits;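 active = inhibition of at least 50% in every replicate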
LANA-H2B inh – blockers of LANA interaction with H2A/H2B – biochemical, FP readout, HTS, primary screen | cell-free LANA-H2A/H2B peptide, fluorescence polarization | inhibition, % (no concentration beside the values) | 320,000 compounds, 0.6% hits | Protein LANA1 (Human herpesvirus 8 type P (isolate GK18)), Q9QR71 | AID 2629, 2010; in the data active = inhibition mostly above about 10%, no sharp cut-off; inactive = mostly below about 6.7%
rCAG bind conf – small molecules binding CAG repeat RNA – biochemical, fluorescence, confirmation; 4,300 compounds, 70% hits; shares compounds with rCAG RNA binder; inhibition, % at 3 µM; r(CAG) RNA repeat, TO-PRO-1 dye displacement fluorescence;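 active = inhibition above a per-plate cutoff, the mean inhibition of sample wells plus 3 SD, cut at about 35% in these data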;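 note: loss of TO-PRO-1 fluorescence as compound displaces dye from 1x1 AA loop RNA; 0% = DMSO only wells and 100% = 100 µM mitoxantrone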
DNA CAG counter – displacement of TO-PRO-1 from CAG DNA duplex, counter-screen for rCAG RNA repeat binder project, biochemical, fluorescence, TO-PRO-1 dye, d(CAG) DNA oligo; shares compounds with rCAG RNA binder; d(CAG) DNA oligo TO-PRO-1 dye displacement; inhibition, % at 3 µM; 4,300 compounds, 94% hits;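 active = inhibition above its plate's cutoff, the mean test-well inhibition plus 3 SD, cut at about 4.8% in these data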;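 note: 0% = DNA dye mix with DMSO and 100% = 100 µM mitoxantrone; hits displace the dye from DNA and so lower well fluorescence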
DNA CAG DR – inhibitors of DNA CAG/GTC TO-PRO-1 complex, dose response, counter-screen for rCAG RNA repeat binder project, biochemical, fluorescence, TO-PRO-1 dye; shares compounds with rCAG RNA binder; DNA CAG/GTC duplex TO-PRO-1 dye displacement fluorescence; IC50, µM; 250 compounds, 20% hits; AID 686960, 2013; in the data active = IC50 below about 10 µM
The depositor's hits bear a star; i = inactive; . = no result shown. The list is not random: actives were taken first. Their share in the collection is about 5.9%.

SMILES	ALR inh	ABHD5-PLIN5 inh	PRMT1 inh	rCAG RNA binder	Rtt109 Vps75	LANA-H2B inh	rCAG bind conf	DNA CAG counter	others
CCCCc1ccc(S(=O)(=O)NC(=O)C2(C)CCN2C(=O)C/C=C/c2ccccc2)cc1 (stereo not drawn)	.	3	1	58*	.	.	55*	18*
O=C(O)c1ccc(S(=O)(=O)NN=Cc2c[nH]c3ccccc23)cc1	.	9	3	-1	.	.	.	.
Cc1ccccc1C(=O)NCCN1CCC(n2c(=O)[nH]c3ccccc32)CC1	.	6	0	-1	.	.	.	.
Cn1c(SC2CCCC2)nnc1-c1ccco1	.	.	-1	5	.	.	.	.
CC(=O)N(C)Cc1ccc(C(=O)CSc2nnc(C3CC3)n2C2CC2)cc1	46	-6	-3	0	6	-5	.	.
Cc1cccc2sc(NNC(=O)c3cc(=O)c4ccccc4o3)nc12	.	-4	14	54*	9	4	78*	35*
O=C(COC(=O)c1cc(S(=O)(=O)Nc2ccccc2Cl)ccc1O)Nc1nc2ccccc2s1	.	-2	-1	43*	-13	.	69*	31*
Cc1ccc(S(=O)(=O)Nc2cc(C(=O)O)ccc2N2CCC(C)CC2)cc1C	.	.	4	42*	.	.	41*	11*
COC(=O)CC1=NN(c2ccc(OC)cc2)C(=O)/C1=C\c1ccc(Cl)cc1	1	-5	1	68*	18	-1	83*	41*
Cc1cc(C(C#N)c2ccccc2)n2ncnc2n1 (stereo not drawn)	62	0	-3	4	1	1	.	.
COc1ccc(Cl)cc1NC(=S)NNC(=O)C1(C)CC1(Cl)Cl (stereo not drawn)	52	3	-2	43*	11	-3	25	5.5*
CCOc1cc(Br)cc(C(c2c(C(=O)O)[nH]c3ccccc23)c2c(C(=O)O)[nH]c3ccccc23)c1O	44	-8	0	95*	13	3	84*	59*
N#Cc1c(-c2ccccc2)nc(SCc2cccc(Cl)c2)[nH]c1=O	.	0	4	82*	6	4	76*	43*
c1ccc(-c2cc(NCCN3CCCCC3)c3ccccc3n2)cc1	.	5	-3	9	0	2	.	.
COc1cc(C(=O)Nc2nnc(S(=O)(=O)N3CCCCCC3)s2)cc(OC)c1OC	-15	-6	-6	52*	-6	-1	53*	14*
O=C(Nc1ccc(Cl)c(Cl)c1)Nc1ccccc1C(=O)O	98*	-2	4	61*	.	2	51*	11*	DNA CAG DR=>30
COc1cc(OC)c2c(=O)c3c(C(=O)O)c(O)ccc3oc2c1	.	.	-5	5	.	.	.	.
CCCCCCCCN1C(=O)[C@@H](CC(=O)NCc2ccc(C)o2)C[C@@]2(C(=O)OC)C1=C[C@H](C(C)C)O[C@@H]2C1CC1	.	.	0	2	.	.	.	.
C=CCSc1nnc(-c2ccccc2NC(=O)CC)c(=O)[nH]1	11	-6	2	51*	7	0	5	2
O=C(CSc1nc(=O)n(CCCN2CCOCC2)c2c1CCC2)Nc1ccccc1F	10	-12	5	-4	7	-3	.	.
COc1ccc(CN2CCC[C@]3(N[C@H](c4ccc(C)cc4)[C@@H]4C(=O)N(Cc5ccccc5)C(=O)[C@@H]43)C2=O)cc1	.	3	2	4	.	.	.	.

Screens deposited in PubChem by several laboratories.
